# Laboratory results published in article PMC7862700, “An all-to-all approach to the identification of sequence-specific readers for epigenetic DNA modifications on cytosine”.
# Legend:
# Test in all cases: DAPPL (digital affinity profiling via proximity ligation, sequencing); 10 mM Tris-HCl pH 7.5, 50 mM NaCl, 1 mM DTT, 4% glycerol, room temperature, 30 min; GST-TFs on glutathione beads, 16-mer random dsDNA library, 0.1% formaldehyde crosslink after washing; high values mean tight binding
# Conditions in all cases: protein: recombinant; tags: N-terminal GST; dsDNA, one strand shown
# [1] = target: T1, FLI1 (Homo sapiens, UniProt Q01543 1-452)
# T1 sequence: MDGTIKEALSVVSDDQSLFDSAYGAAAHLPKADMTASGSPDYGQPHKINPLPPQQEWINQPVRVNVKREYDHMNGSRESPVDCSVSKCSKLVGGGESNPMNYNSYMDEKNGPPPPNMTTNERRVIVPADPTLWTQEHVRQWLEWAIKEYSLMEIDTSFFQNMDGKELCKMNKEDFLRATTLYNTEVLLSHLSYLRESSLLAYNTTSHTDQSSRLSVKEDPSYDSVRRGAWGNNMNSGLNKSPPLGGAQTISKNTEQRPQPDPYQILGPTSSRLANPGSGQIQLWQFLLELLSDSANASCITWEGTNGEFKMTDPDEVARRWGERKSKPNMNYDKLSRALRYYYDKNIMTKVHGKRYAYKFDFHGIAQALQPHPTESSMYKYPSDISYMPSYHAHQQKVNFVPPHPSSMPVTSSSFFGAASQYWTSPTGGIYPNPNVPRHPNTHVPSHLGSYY
# How it was run: (§1)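 After expression in yeast as GST fusions, human transcription factors were bound to glutathione beads, DNA-barcoded and mixed with a tag-only sample. The pools were incubated with 200 nmole of a 16-mer random double-stranded DNA library in Tris/NaCl/DTT/glycerol buffer (30 min, room temperature), washed and crosslinked with 0.1% formaldehyde. Proximity ligation with BsaI/T4 ligase ran for 1 h at 37 °C, before PCR amplification and sequencing on an Illumina NextSeq500. Binding signal is a hexamer's read frequency for a factor divided by its frequency for the tag-only sample.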
# [2] = target: T2, ELK1 (Homo sapiens, UniProt P19419 1-428)
# T2 sequence: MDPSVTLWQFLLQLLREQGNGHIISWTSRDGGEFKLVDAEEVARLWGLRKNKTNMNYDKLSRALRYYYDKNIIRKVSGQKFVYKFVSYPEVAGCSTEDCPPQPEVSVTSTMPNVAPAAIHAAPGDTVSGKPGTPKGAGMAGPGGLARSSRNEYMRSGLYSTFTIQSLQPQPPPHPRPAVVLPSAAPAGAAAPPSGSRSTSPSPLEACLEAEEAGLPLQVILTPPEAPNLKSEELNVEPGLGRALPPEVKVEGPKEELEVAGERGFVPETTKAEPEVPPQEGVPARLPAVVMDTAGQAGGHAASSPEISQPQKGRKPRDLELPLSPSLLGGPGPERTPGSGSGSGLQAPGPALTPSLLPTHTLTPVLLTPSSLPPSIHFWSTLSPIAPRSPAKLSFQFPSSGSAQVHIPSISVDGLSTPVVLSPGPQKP
# How it was run: as §1
# [3] = target: T3, GABPA (Homo sapiens, UniProt Q06546 1-454)
# T3 sequence: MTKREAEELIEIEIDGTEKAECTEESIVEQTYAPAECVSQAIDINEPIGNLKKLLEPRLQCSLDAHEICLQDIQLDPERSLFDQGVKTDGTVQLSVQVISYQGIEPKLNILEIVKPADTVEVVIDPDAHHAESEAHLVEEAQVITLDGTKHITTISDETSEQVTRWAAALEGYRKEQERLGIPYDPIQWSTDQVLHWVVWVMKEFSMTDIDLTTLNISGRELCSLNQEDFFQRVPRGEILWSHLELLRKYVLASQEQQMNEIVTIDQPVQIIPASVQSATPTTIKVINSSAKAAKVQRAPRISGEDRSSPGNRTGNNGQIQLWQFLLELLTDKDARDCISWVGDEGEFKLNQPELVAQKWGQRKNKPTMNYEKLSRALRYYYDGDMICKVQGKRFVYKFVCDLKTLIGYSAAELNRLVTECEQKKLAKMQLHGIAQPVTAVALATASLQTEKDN
# How it was run: as §1
# [4] = target: T4, ERG (Homo sapiens, UniProt P11308 1-479)
# T4 sequence: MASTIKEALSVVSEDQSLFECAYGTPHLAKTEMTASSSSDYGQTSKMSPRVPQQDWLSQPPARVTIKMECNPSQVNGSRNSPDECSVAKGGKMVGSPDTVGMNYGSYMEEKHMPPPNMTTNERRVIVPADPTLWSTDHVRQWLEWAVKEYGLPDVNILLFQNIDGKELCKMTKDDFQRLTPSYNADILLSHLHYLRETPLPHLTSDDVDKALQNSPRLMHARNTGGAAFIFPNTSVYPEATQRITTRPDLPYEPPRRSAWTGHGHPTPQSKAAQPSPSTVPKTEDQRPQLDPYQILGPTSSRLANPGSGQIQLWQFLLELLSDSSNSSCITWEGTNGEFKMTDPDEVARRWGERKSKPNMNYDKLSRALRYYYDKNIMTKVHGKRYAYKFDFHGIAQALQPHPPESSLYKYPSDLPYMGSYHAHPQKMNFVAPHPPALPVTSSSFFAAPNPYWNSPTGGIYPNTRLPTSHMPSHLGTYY
# How it was run: as §1
# [5] = target: ELF1 (Homo sapiens, UniProt P32519 1-619)
# How it was run: as §1
# [6] = target: T5, EHF (Homo sapiens, UniProt Q9NZC4 1-300)
# T5 sequence: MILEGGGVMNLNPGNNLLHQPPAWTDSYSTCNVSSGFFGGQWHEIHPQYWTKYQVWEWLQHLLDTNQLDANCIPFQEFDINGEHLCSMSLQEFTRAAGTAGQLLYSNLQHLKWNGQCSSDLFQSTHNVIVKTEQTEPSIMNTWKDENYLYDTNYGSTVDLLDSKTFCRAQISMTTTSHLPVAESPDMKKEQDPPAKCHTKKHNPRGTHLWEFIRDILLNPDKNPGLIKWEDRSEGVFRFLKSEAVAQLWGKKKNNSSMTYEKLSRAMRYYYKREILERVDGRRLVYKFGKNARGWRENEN
# How it was run: as §1
# [7] = target: SPI1 (Homo sapiens, UniProt P17947 1-270)
# How it was run: as §1
# [8] = target: SPIB (Homo sapiens, UniProt Q01892 1-262)
# How it was run: as §1
# [9] = target: T6, ELK3 (Homo sapiens, UniProt P41970 1-407)
# T6 sequence: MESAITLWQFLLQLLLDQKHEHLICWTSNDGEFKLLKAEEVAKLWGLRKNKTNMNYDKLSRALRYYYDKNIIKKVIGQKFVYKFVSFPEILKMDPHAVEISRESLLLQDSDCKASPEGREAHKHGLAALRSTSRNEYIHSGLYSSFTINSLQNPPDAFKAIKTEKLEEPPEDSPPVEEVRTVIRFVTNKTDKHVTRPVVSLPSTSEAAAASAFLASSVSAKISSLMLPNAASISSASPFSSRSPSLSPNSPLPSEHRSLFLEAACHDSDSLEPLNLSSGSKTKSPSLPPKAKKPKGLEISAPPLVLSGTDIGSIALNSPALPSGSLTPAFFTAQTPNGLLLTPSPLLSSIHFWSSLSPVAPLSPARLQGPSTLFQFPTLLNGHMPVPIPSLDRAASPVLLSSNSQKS
# How it was run: as §1
# Chain of SPIB (Q01892 whole entry): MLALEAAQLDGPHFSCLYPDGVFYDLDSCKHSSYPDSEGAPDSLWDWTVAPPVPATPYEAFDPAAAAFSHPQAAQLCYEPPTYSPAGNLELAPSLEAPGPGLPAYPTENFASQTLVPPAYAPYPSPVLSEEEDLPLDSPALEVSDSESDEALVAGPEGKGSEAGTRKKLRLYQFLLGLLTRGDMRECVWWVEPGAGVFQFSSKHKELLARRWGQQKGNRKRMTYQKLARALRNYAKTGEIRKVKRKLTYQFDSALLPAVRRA
# Chain of ELF1 (P32519 whole entry): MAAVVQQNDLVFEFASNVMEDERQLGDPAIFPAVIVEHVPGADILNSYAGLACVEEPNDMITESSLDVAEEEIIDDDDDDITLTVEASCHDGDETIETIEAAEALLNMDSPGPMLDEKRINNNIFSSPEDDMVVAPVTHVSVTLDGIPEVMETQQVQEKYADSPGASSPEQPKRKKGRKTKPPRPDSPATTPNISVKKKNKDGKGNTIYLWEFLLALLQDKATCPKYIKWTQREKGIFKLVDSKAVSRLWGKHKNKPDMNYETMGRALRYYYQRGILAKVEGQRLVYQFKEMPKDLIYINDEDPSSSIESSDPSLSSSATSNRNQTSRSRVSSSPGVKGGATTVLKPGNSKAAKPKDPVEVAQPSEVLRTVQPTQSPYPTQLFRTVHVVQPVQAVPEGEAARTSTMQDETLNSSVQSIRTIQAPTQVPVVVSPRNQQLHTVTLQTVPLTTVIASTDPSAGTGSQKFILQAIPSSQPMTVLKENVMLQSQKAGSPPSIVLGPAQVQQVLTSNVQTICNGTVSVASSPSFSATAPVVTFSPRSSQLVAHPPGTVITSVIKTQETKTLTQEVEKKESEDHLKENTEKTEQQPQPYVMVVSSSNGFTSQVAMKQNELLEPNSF
sequence,measurement,setting,value
GTTCCG,binding signal,[1],"1.81 fold enrichment (6-mer frequency, TF over GST control)"
same,binding signal,[2],"2.02 fold enrichment (6-mer frequency, TF over GST control)"
same,binding signal,[3],"1.64 fold enrichment (6-mer frequency, TF over GST control)"
same,binding signal,[4],"1.95 fold enrichment (6-mer frequency, TF over GST control)"
same,binding signal,[5],"1.78 fold enrichment (6-mer frequency, TF over GST control)"
same,binding signal,[6],"2.05 fold enrichment (6-mer frequency, TF over GST control)"
same,binding signal,[7],"2.19 fold enrichment (6-mer frequency, TF over GST control)"
same,binding signal,[8],"2.15 fold enrichment (6-mer frequency, TF over GST control)"
same,binding signal,[9],"1.71 fold enrichment (6-mer frequency, TF over GST control)"
